High-throughput results deposited in PubChem BioAssay by National Center for Advancing Translational Sciences (NCATS).
TRPV1 potentiator – HTS Assay for Compounds that Act as Potentiators of the Vanilloid Receptor 1 | 320,000 compounds, 0.02% hits | potentiation, % at 8.33 µM | AID 540277, 2011 | TRPV1-expressing cells, Fluo-8 calcium influx, capsaicin EC20 potentiation; in the data active = potentiation above about 80%; inconclusive = between about 30% and that limit; note: 0% is about no effect
Target sequence (Q8NER1 whole entry, looked up): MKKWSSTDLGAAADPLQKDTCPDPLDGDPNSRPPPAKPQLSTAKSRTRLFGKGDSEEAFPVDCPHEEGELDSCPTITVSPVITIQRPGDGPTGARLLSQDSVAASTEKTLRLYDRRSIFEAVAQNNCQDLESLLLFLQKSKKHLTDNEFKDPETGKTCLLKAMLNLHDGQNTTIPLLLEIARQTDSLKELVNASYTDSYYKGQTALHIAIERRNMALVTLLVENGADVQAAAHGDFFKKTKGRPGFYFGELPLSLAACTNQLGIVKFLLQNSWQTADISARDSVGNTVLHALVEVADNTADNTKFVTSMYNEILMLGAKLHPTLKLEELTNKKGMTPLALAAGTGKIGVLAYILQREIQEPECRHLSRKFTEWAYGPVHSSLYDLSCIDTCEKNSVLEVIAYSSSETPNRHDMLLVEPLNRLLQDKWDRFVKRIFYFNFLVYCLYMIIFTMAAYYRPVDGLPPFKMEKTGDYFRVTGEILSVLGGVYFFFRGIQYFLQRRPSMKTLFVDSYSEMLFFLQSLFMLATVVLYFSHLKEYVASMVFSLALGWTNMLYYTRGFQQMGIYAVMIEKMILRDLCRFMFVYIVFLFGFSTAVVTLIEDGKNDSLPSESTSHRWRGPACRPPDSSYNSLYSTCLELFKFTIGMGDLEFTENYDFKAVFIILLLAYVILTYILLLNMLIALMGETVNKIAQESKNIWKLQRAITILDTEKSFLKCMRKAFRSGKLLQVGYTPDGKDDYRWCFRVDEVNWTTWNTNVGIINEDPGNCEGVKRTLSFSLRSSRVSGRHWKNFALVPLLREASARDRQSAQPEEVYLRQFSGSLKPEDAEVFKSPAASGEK
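Cells expressing TRPV1 were dye-loaded with Fluo-8 and read kinetically: 10 s baseline, 3 min after compound (agonist portion), then 2 min after EC20 capsaicin (allosteric enhancer portion). Calcium-bound dye fluorescence at 480/520 nm.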
KCNH2 3.1 inh – qHTS for Inhibitors of KCHN2 3.1: Mutant qHTS; 340,000 compounds, 0.95% hits; U2OS KCNH2 3.1, thallium flux FluxOr; hits give low values; AID 720553, 2013; activity change, % (tested at about 1.8 µM);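 active = maximum activity change below -70%; inconclusive = maximum activity change from -70% to -50%; inactive = maximum activity change above -50%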;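 note: thallium influx rate constant from kinetic fluorescence after stimulation buffer; % is set by controls: 0 for no effect and ±100 for the full control effect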
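FluxOr-based Tl+ influx in U2OS cells transduced with KCNH2 3.1 virus; rate constants normalized to DMSO controls.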
TRPV1 ag – HTS Assay for Compounds that Act as Agonists of the Vanilloid Receptor 1; Transient receptor potential cation channel subfamily V member 1 (Homo sapiens), Q8NER1; TRPV1-expressing cells, Fluo-8 calcium influx, agonist mode; activation, % at 8.33 µM; 320,000 compounds, 0.19% hits; in the data active = activation above about 80%; inconclusive = between about 30% and that limit; note: 0% is about no effect
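Cells expressing TRPV1 were dye-loaded with Fluo-8 and read kinetically: 10 s baseline, 3 min after compound (agonist portion), then 2 min after EC20 capsaicin (allosteric enhancer portion). Calcium-bound dye fluorescence at 480/520 nm.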
KCNH2 WT inh – qHTS for Inhibitors of KCHN2 3.1: Wildtype qHTS. Voltage-gated inwardly rectifying potassium channel KCNH2 (Homo sapiens), Q12809. U2OS, BacMam KCNH2, thallium flux FluxOr; hits give low values. activity change, % at 1.84 µM. 340,000 compounds, 0.37% hits;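 active = maximum activity change below -70%; inconclusive = maximum activity change between -70% and -50%; inactive = maximum activity change above -50%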; note: % is set by controls: 0 for no effect and ±100 for the full control effect
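U2OS cells transduced with wild-type KCNH2 virus are loaded with FluxOr dye for 45 min, and thallium flux is measured in kinetic reads before and after stimulation buffer. Rate constants are normalized to DMSO controls.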
Numbers without * were called inactive. Compounds with a hit are over-represented: about 1.2% of the library has one in this group of screens.

Results for CCOC(=O)C1(CCc2ccccc2)CCN(Cc2c(O)cccc2OC)CC1 ?
TRPV1 potentiator: 4; KCNH2 3.1 inh: 6; TRPV1 ag: 5; KCNH2 WT inh: -4

Results for Cc1ccc(-c2csc(NC(=O)c3cc([N+](=O)[O-])ccc3N3CCOCC3)n2)cc1 ?
TRPV1 potentiator: 13; KCNH2 3.1 inh: -7; TRPV1 ag: -1; KCNH2 WT inh: -108*

How did COc1ccccc1/C=C(/C(=O)OCC(=O)Nc1cc(C)ccc1C)c1ccccc1 do in these assays?
TRPV1 potentiator: 7; KCNH2 3.1 inh: -3; TRPV1 ag: -5; KCNH2 WT inh: active

Results for CC1=CC(C)(C)C(C(=O)O)C(C(=O)O)C1 (stereo not drawn) ?
TRPV1 potentiator: 22; KCNH2 3.1 inh: 3; TRPV1 ag: 0; KCNH2 WT inh: -109*

How did O=C(c1ccco1)N1CCN(S(=O)(=O)c2ccc(Br)cc2)CC1 do in these assays?
TRPV1 potentiator: -5; KCNH2 3.1 inh: -4; TRPV1 ag: 6; KCNH2 WT inh: -5

Results for O=C(CN1C(=O)NC(c2ccccc2)(c2ccccc2)C1=O)N1CCN(c2ccccc2F)CC1 ?
TRPV1 potentiator: 4; KCNH2 3.1 inh: -198*; TRPV1 ag: -1; KCNH2 WT inh: 1

What do the screens show for `Cc1c2cc(O)c(=O)cc-2oc2cc(O)c(O)cc12`?
TRPV1 potentiator: -3; KCNH2 3.1 inh: 4; TRPV1 ag: 0; KCNH2 WT inh: 59

How did C#CCNC(=O)C1CCN(c2ccc(S(=O)(=O)N3CCOCC3)cc2Cl)CC1 do in these assays?
TRPV1 potentiator: -11; KCNH2 3.1 inh: -2; TRPV1 ag: 82*; KCNH2 WT inh: -3

Results for COc1ccccc1Cn1c(=S)[nH]c2cc(C(=O)N3CCCC(C)C3)ccc2c1=O (stereo not drawn) ?
KCNH2 3.1 inh: -5; KCNH2 WT inh: 5

What do the screens show for `CS(=O)(=O)N1CCN(c2ccnc3cc(Cl)ccc23)CC1`?
TRPV1 potentiator: -1; KCNH2 3.1 inh: -17; TRPV1 ag: -1; KCNH2 WT inh: -11

What do the screens show for `O=[N+]([O-])c1cccc(-c2ccc(C(=S)N3CCN(c4ccccc4)CC3)o2)c1`?
TRPV1 potentiator: 1; KCNH2 3.1 inh: -3; TRPV1 ag: 1; KCNH2 WT inh: 0

Results for C(=N\n1cnnc1)/c1cccs1 ?
TRPV1 potentiator: -5; KCNH2 3.1 inh: -86*; TRPV1 ag: 1; KCNH2 WT inh: 12

What do the screens show for `O=[N+]([O-])c1ccc(COc2ccccc2CN2CCCC2)cc1`?
KCNH2 3.1 inh: -27; KCNH2 WT inh: 46

How did COc1ccc(S(=O)(=O)N2CCOCC2)cc1NC(=O)Cc1ccc2c(c1)OCCO2 do in these assays?
TRPV1 potentiator: 2; KCNH2 3.1 inh: -5; TRPV1 ag: -5; KCNH2 WT inh: -1

Results for Cc1ccc(CC(=O)NCCCc2ccccc2)cc1 ?
TRPV1 potentiator: -19; KCNH2 3.1 inh: 11; TRPV1 ag: 80*; KCNH2 WT inh: 5

How did CN(CC(=O)Nc1ccc(F)cc1)CC(=O)N1CCCC1 do in these assays?
TRPV1 potentiator: 9; KCNH2 3.1 inh: -3; TRPV1 ag: -7; KCNH2 WT inh: 1

How did COC(=O)c1cc(NC(=O)c2cc(C)oc2C)cc(C(=O)OC)c1 do in these assays?
TRPV1 potentiator: 2; KCNH2 3.1 inh: -14; TRPV1 ag: 0; KCNH2 WT inh: -193*

How did O=C(CSc1ncccc1C(=O)O)NC1CCCCCCC1 do in these assays?
TRPV1 potentiator: 7; KCNH2 3.1 inh: -79*; TRPV1 ag: 0; KCNH2 WT inh: -3

Results for CCc1cc2c(SCC(=O)NC3CCCC3)ncnc2s1 ?
KCNH2 3.1 inh: 13; KCNH2 WT inh: 10

Results for CCCCCC(=O)N1C[C@H](O)[C@@H](n2cc(COC(=O)c3ccccc3)nn2)C[C@@H]1c1ccc(Cl)cc1 ?
KCNH2 3.1 inh: -38; KCNH2 WT inh: 11

Results for Cc1ccccc1-n1nnnc1SCc1cc(=O)n2ccsc2n1 ?
TRPV1 potentiator: 9; KCNH2 3.1 inh: -7; TRPV1 ag: 1; KCNH2 WT inh: 8
